± gives the standard deviation of the averaged measurements. The full ranking holds about 1,900 compounds; the median of “normalised cell viability (NPI; 0 = phenylarsine oxide control, 1 = DMSO control)” is about 1, and the lowest 2% start at about 0.039. This is one part of a sample in which the lowest values are shown more often than they occur.
Tested on: NCI-H1944
Test: normalised cell viability (NPI; 0 = phenylarsine oxide control, 1 = DMSO control) (fraction of DMSO control); NCI-H1944 is a non-small cell lung cancer line; higher = more viable cells (less compound toxicity)
Conditions: 6 days
[1] = glucocorticoid arm: hydrocortisone 2.75 uM co-treatment, compound 1 µM
[2] = glucocorticoid arm: hydrocortisone 2.75 uM co-treatment, compound 5 µM
[3] = glucocorticoid arm: hydrocortisone 2.75 uM pre-treated 2 days and continued, compound 1 µM
[4] = glucocorticoid arm: hydrocortisone 2.75 uM pre-treated 2 days and continued, compound 5 µM
[5] = glucocorticoid arm: vehicle, compound 1 µM
[6] = glucocorticoid arm: vehicle, compound 5 µM
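Note: CTB read-out in 384-well plates, triplicate wells, NPI normalised per plate against 1 µM phenylarsine oxide (0) and 0.1% DMSO (1) controls.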

Compound | normalised cell viability [1] | normalised cell viability [2] | normalised cell viability [3] | normalised cell viability [4] | normalised cell viability [5] | normalised cell viability [6]
S=C(S)OC1CC2CC1C1CCCC21 [D-609 potassium] | 1.02 ± 0.01 | 1.03 ± 0.017 | 1.04 ± 0.02 | 1.04 ± 0.01 | 1.03 ± 0.011 | 1.03
Cn1c(=O)c2nc[nH]c2n(C)c1=O [Theophylline] | 1.001 ± 0.0085 | 1.01 ± 0.01 | 1.02 ± 0.021 | 0.9943 ± 0.0049 | 0.99 ± 0.0087 | 0.9907 ± 0.0038
O=C1OC(=O)[C@H]2[C@@H]1[C@@H]1CC[C@H]2O1 [Norcantharidin] | 1.007 ± 0.0058 | 1.03 ± 0.02 | 1.02 ± 0.011 | 0.924 ± 0.23 | 0.9903 ± 0.0011 | 1 ± 0.022
O=C(Cc1ccc(-c2ccc(OCCN3CCOCC3)cc2)cn1)NCc1ccccc1 | 0.235 ± 0.021 | 0.258 ± 0.015 | 0.464 ± 0.041 | 0.518 ± 0.077 | 0.0379 ± 0.0028 | 0.0359 ± 0.0039
O=C(OCCN1CCOCC1)C1(c2ccccc2)CCCCC1 | 1.01 ± 0.011 | 1.03 ± 0.088 | 1.02 ± 0.015 | 0.891 ± 0.21 | 1.017 ± 0.0058 | 1.03 ± 0.011
Cc1ccc(-n2nc(C(C)(C)C)cc2NC(=O)Nc2ccc(OCCN3CCOCC3)c3ccccc23)cc1 [BIRB 796 (Doramapimod)] | 0.806 ± 0.012 | 0.826 ± 0.03 | 0.775 ± 0.019 | 0.816 ± 0.034 | 0.995 ± 0.005 | 1.017 ± 0.0058
CCS(=O)(=O)Nc1ccc2[nH]c(O)c(C(=Nc3ccc(CN4CCCCC4)cc3)c3ccccc3)c2c1 [Hesperadin] | 0.435 ± 0.035 | 0.396 ± 0.068 | 0.419 ± 0.087 | 0.51 ± 0.08 | 0.371 ± 0.08 | 0.218 ± 0.035
CCCCCCCCCC(=O)NC(CN1CCOCC1)[C@H](O)c1ccccc1 (mixture of isomers) | 1.01 | 0.9997 ± 0.0096 | 1.02 ± 0.026 | 1.01 ± 0.024 | 1.01 | 0.997 ± 0.014
CC(C)C[C@H](NC(=O)[C@H](CCc1ccccc1)NC(=O)CN1CCOCC1)C(=O)N[C@@H](Cc1ccccc1)C(=O)N[C@@H](CC(C)C)C(=O)[C@@]1(C)CO1 [Carfilzomib (PR-171)] | 0.0181 ± 0.0047 | 0.000755 ± 0.00097 | 0.777 ± 0.051 | 0.12 ± 0.025 | 0.0054 ± 0.0013 | -0.000926 ± 0.0006
CC(C)C[C@H](NC(=O)[C@H](CCc1ccccc1)NC(=O)CN1CCOCC1)C(=O)N[C@@H](Cc1ccccc1)C(=O)N[C@@H](CC(C)C)C(=O)[C@@]1(C)CO1 [Carfilzomib] | 0.0119 ± 0.0019 | 0.198 ± 0.017 | 0.652 ± 0.035 | 0.986 ± 0.013 | 0.00203 ± 0.0017 | 0.0026 ± 0.00057
CNC(=N)NCCC[C@H](N)C(=O)O [NG-Monomethyl-L-arginine acetate] | 1.001 ± 0.009 | 0.985 ± 0.022 | 1.001 ± 0.0081 | 0.879 ± 0.24 | 0.9883 ± 0.0097 | 0.991 ± 0.0079
S=C=Nc1cccc(NC(=S)NCCCCNC(=S)Nc2cccc(N=C=S)c2)c1 | 1.04 ± 0.04 | 1.05 ± 0.015 | 1.02 ± 0.033 | 1.04 ± 0.032 | 1.017 ± 0.0058 | 1.003 ± 0.0058
CCc1cccc(N(C)C(=N)Nc2cccc3ccccc23)c1 | 0.999 ± 0.027 | 0.918 ± 0.012 | 1.006 ± 0.0069 | 0.967 ± 0.013 | 1.003 ± 0.0064 | 1.01 ± 0.01
COc1ccc2c(c1)c(CC(=O)O)c(C)n2Cc1ccc(F)cc1 [1-(4-Fluorobenzyl)-5-methoxy-2-methylindole-3-acetic acid] | 0.987 ± 0.014 | 0.977 ± 0.017 | 0.983 ± 0.028 | 0.982 ± 0.013 | 0.9717 ± 0.0076 | 0.974 ± 0.0027
COC(=O)Nc1ccc(-c2nc(N3CCOCC3)c3cnn(C4CCN(C(=O)OC)CC4)c3n2)cc1 | 0.505 ± 0.038 | 0.753 ± 0.013 | 0.563 ± 0.029 | 0.769 ± 0.067 | 0.476 ± 0.02 | 0.924 ± 0.015
CCn1nnc2c(N3CCOCC3)nc(-c3ccc(NC(=O)Nc4ccc(C(=O)N5CCN(C)CC5)cc4)cc3)nc21 | 0.201 ± 0.0067 | 0.375 ± 0.015 | 0.287 ± 0.01 | 0.543 ± 0.024 | 0.077 ± 0.01 | 0.22 ± 0.016
CN(C)C1CCN(C(=O)c2ccc(NC(=O)Nc3ccc(-c4nc(N5CCOCC5)nc(N5CCOCC5)n4)cc3)cc2)CC1 | 0.231 ± 0.011 | 0.105 ± 0.0056 | 0.311 ± 0.026 | 0.147 ± 0.012 | 0.0929 ± 0.0075 | 0.0212 ± 0.0032
C=CS(=O)(=O)NC1CCN(C(=O)CNc2cc(I)c(Cl)cc2OC)CC1 [K-Ras(G12C) inhibitor 9] | 1.03 ± 0.01 | 1.07 ± 0.029 | 1.04 | 1.04 ± 0.025 | 0.993 ± 0.0036 | 0.996 ± 0.014
C[N+](C)(C)CC=O [Betaine aldehyde chloride] | 0.9877 ± 0.0021 | 0.993 ± 0.012 | 0.9913 ± 0.0081 | 0.993 ± 0.0085 | 0.9647 ± 0.0015 | 0.9803 ± 0.0015
NC[C@@H](O)c1ccc(O)c(O)c1 [L(-)-Norepinephrine bitartrate] | 1 ± 0.018 | 0.971 ± 0.011 | 1 ± 0.021 | 0.968 ± 0.0085 | 0.98 ± 0.017 | 0.9767 ± 0.0011
Nc1nc2c(nc(Br)n2C2OC3COP(=O)(O)O[C@@H]3C2O)c(=O)[nH]1 (stereo partly specified) [8-Bromo-cGMP sodium] | 1.023 ± 0.0058 | 1.02 | 1.02 ± 0.01 | 1 ± 0.028 | 1.01 ± 0.011 | 1.01 ± 0.015
CCN(CC)CCCC(C)Nc1nc(C)cc(Nc2ccc3nc(C)cc(N)c3c2)n1 (stereo unspecified) | 0.845 ± 0.0082 | 0.444 ± 0.019 | 0.888 ± 0.01 | 0.688 ± 0.036 | 1 ± 0.013 | 0.119 ± 0.0062
CCc1ccc(OCc2ccccc2C(=O)Nc2ccc3nc(C)cc(N)c3c2)cc1 | 1.04 ± 0.011 | 0.00134 ± 0.00041 | 1.05 ± 0.017 | 0.00123 ± 0.00019 | 1.023 ± 0.0058 | 0.00113 ± 0.0006
Cc1cc([C@@H](C)Nc2ccccc2C(=O)O)c2nc(N3CCOCC3)cc(=O)n2c1 | 0.878 ± 0.043 | 0.764 ± 0.062 | 0.879 ± 0.023 | 0.791 ± 0.03 | 0.9667 ± 0.0091 | 0.899 ± 0.035
CCCC(CCC)C(=O)NO [Valproic acid hydroxamate] | 1 ± 0.022 | 1.01 ± 0.022 | 1.01 ± 0.016 | 1.02 ± 0.016 | 0.9982 ± 0.0077 | 0.9988 ± 0.0092
NC1CCN(O)C1=O (racemic) | 0.983 ± 0.011 | 0.999 ± 0.011 | 0.9857 ± 0.0051 | 0.984 ± 0.023 | 0.985 ± 0.013 | 0.98733 ± 0.00058

Reference: the supplement of paper PMC8285479
